High-throughput results: PubChem BioAssay, National Center for Advancing Translational Sciences (NCATS)
The entries come from a sample that favours hits as a whole.
KDM5B inh – inhibitors of human KDM5B histone demethylase; Q9UGL1; KDM5B demethylase, FDH-coupled NADH fluorescence (FDH is formaldehyde dehydrogenase); Potency, µM (titrated, usually from 57.7 µM), most hits filed as inhibitors; hit rate 2.6% among 220,000; AID 1347165; active means well fitted inhibition curve with a large enough effect; further: 0% is about no effect; nearly all actives have a fitted effect of over 70% in size
Target sequence (Q9UGL1 whole entry, looked up): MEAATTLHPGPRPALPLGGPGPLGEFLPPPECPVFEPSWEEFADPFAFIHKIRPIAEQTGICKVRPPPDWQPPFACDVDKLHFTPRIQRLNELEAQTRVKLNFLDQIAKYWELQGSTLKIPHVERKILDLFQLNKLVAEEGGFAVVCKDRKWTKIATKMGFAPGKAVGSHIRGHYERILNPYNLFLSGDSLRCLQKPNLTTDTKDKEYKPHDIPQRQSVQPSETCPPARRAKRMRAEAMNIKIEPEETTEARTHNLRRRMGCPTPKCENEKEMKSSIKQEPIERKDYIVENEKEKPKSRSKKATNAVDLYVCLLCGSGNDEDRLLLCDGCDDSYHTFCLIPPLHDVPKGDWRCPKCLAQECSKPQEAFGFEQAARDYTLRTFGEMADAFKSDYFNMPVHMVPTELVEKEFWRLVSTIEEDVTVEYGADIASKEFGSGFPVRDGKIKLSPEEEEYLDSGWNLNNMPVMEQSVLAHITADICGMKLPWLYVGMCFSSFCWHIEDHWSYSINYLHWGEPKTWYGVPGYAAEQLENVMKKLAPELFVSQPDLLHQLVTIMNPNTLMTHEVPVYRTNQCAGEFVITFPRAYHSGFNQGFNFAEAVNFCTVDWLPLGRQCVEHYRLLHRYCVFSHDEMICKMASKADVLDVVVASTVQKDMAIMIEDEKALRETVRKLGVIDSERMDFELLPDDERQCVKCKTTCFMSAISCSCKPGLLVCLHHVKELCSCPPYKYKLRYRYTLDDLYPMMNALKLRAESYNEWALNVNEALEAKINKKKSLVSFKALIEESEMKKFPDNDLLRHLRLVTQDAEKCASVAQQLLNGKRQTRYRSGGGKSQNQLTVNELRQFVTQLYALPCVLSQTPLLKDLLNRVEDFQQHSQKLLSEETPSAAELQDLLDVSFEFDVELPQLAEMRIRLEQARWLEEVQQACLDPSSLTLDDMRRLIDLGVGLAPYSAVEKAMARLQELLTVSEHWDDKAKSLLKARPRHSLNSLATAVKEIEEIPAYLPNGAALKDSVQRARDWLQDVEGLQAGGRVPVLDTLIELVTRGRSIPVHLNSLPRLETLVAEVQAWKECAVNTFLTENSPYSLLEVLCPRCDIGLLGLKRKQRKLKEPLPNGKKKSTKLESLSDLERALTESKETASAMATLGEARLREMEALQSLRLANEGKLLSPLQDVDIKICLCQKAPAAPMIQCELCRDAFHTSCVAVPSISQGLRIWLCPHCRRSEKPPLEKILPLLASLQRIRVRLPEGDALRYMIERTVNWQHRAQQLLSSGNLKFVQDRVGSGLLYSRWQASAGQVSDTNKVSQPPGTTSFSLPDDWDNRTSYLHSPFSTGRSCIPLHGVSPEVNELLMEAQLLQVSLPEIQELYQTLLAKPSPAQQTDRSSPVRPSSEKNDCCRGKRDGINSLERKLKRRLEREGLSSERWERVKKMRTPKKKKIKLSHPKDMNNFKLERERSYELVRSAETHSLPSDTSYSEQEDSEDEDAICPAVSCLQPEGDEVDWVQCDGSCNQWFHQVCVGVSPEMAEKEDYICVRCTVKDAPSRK
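Compound dilutions met 200 nM (final) KDM5BΔAP for 10 min at room temperature before substrate addition. The substrate mix held 12.5 µM H3K4me3 with cofactors 25 µM α-ketoglutarate and 50 µM Fe²⁺. NADH signal gain over 30 min defined activity.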
An asterisk follows results filed as active. Potency means the concentration at half of the fitted maximal effect.

Results for CC(=O)N1CCCN(C(=O)c2ccc3c(c2)NC(C)(COc2cccnc2)CO3)CC1 (centres undefined) ?
KDM5B inh: inactive

What do the screens show for `O=C(NC(Cc1ccccc1)C(=O)N1CCN(c2ncccn2)CC1)c1ccccc1` (centres undefined)?
KDM5B inh: inactive

How did N#Cc1cccc(CNCc2cc(Br)cs2)c1 do in these assays?
KDM5B inh: inactive

Results for Cc1sc2c(c1C)c1nc(-c3ccco3)nn1c(=O)n2CCc1ccccc1 ?
KDM5B inh: inactive

Results for NC(=O)c1ccc(OCc2coc(-c3cccc(F)c3)n2)cc1 ?
KDM5B inh: inactive

Results for O=C(c1nc2sccn2c1Br)N1CCC(N2CCCCC2)CC1 ?
KDM5B inh: inactive

How did CN(C)c1cccc(C(=O)N2CCC3(CC2)N=C(c2ccccc2)NO3)c1 do in these assays?
KDM5B inh: inactive

What do the screens show for `Cc1ccc(CNC(=O)c2ccc3oc(=O)n(Cc4ccccc4)c3c2)cc1`?
KDM5B inh: inactive

What do the screens show for `Cc1c(-c2ccc(F)cc2)[nH]c2ccc(CNCc3cnn(C)c3)cc12`?
KDM5B inh: 32µM*

What do the screens show for `CC(SC(C)c1ccccc1Cl)C(=O)NC(N)=O` (centres undefined)?
KDM5B inh: inactive

How did COc1cccc(N2CCN(C(=O)c3cc(NC(=O)C(C)C)cc4nc(C)ccc34)CC2)c1 do in these assays?
KDM5B inh: inactive

How did COC[C@@H]1CN(c2ncccn2)C[C@H]1C(=O)Nc1ccc(OC)nc1 do in these assays?
KDM5B inh: 25µM*

What do the screens show for `CCN(Cc1ccncc1)C(=O)CCC[C@@H]1[C@H]2CCCN3CCC[C@@H](CN1Cc1cccnc1)[C@@H]23`?
KDM5B inh: 28µM*

How did Cc1nc2c(c(-c3ccc(O)cc3)n1)CN(C(=O)c1cccc(Cl)c1)CC2 do in these assays?
KDM5B inh: inactive

How did CCCCn1nc(C(=O)NC(C)c2ccc3c(c2)OCCO3)c2ccccc2c1=O (centres undefined) do in these assays?
KDM5B inh: inactive

Results for Cc1nc2cc(NC(=O)COc3ccc(Br)cc3F)ccc2o1 ?
KDM5B inh: inactive

What do the screens show for `CN1Cc2cccn2CC1CNC(=O)c1nn(C)c2ccccc12` (centres undefined)?
KDM5B inh: 16µM*

How did Cc1cc(C)cc(OC(C)C(=O)Nc2cccc3cccnc23)c1 (centres undefined) do in these assays?
KDM5B inh: inactive

How did O=C(O)c1csc(-c2cnccn2)n1 do in these assays?
KDM5B inh: inactive

How did O=C(CCc1ncc(-c2ccc(F)cc2)o1)N1CCN(S(=O)(=O)c2ccc(F)cc2)CC1 do in these assays?
KDM5B inh: inactive

How did COC(=O)c1cc(NC(=O)N2CCc3[nH]cnc3C2c2ccc(Cl)cc2)ccc1Cl (centres undefined) do in these assays?
KDM5B inh: inactive

How did CCOc1cccc(CNCc2cccnc2)c1OCc1ccc(C)cc1 do in these assays?
KDM5B inh: inactive

How did COc1ccc(CN2CCC[C@H]2c2nc(-c3ccnc(N4CCOCC4)c3)no2)cc1 do in these assays?
KDM5B inh: 32µM*

What do the screens show for `O=[N+]([O-])c1cccc(N/N=C/c2ccccn2)c1`?
KDM5B inh: inactive

What do the screens show for `O=C(NCc1ccc(C(=O)N2CCCC2)cc1)C1CCCCC1`?
KDM5B inh: inactive

What do the screens show for `Cc1ccc(-c2nnn(CC(O)COc3ccc(C)cc3C)n2)cc1` (centres undefined)?
KDM5B inh: inactive

How did CCNC(=O)CSc1ncnc2cc(-c3ccc(F)cc3)sc12 do in these assays?
KDM5B inh: inactive

What do the screens show for `CN(C)C[C@@H]1CN(c2ncccn2)C[C@H]1NC(=O)c1cnco1`?
KDM5B inh: 32µM*

How did O=C(NCc1ccc2c(c1)OCO2)c1nn(-c2ccc(Cl)cc2)nc1CO do in these assays?
KDM5B inh: inactive

How did Oc1ccccc1CN1CCNc2cc(Nc3cccnc3)ncc2C1 do in these assays?
KDM5B inh: 35µM*

How did CC(C)CNC(=O)c1coc(COc2ccc3c(c2)C(c2cccc(F)c2)N(C(=O)C2CC2)CC3)n1 (centres undefined) do in these assays?
KDM5B inh: inactive

How did COc1cccc(CCC(=O)N2CCC3(CC2)N=C(c2ccccc2)NO3)c1 do in these assays?
KDM5B inh: inactive

What do the screens show for `Cc1cc(NC(=O)c2cnc3ccccc3n2)ccc1N1CCN(C)CC1`?
KDM5B inh: inactive

Results for Cc1cc(CSCC(=O)Nc2c(C)cccc2C)on1 ?
KDM5B inh: inactive

How did O=C(c1ccccc1Br)N1CCC(CN2CCOCC2)CC1 do in these assays?
KDM5B inh: inactive

How did O=C(Nc1ccc(Cl)nc1)c1ccn2cncc2c1 do in these assays?
KDM5B inh: inactive

Results for CC(C)CNC(=O)C1CCCC1 ?
KDM5B inh: inactive

Results for Cc1nn(-c2ccccc2[N+](=O)[O-])c(C)c1[C@@H]1C=C[C@@H](NC(=O)Nc2cccc(C#N)c2)C1 ?
KDM5B inh: inactive

How did O=C(CCc1cccnc1)NCc1ccccn1 do in these assays?
KDM5B inh: inactive

What do the screens show for `CC(C)c1noc(CC2CCN(C(=O)c3ccccc3Cl)CC2)n1`?
KDM5B inh: inactive

What do the screens show for `COC(=O)Cn1c(=O)c2c(nc(-n3nc(C)cc3C)n2CC(C)C)n(C)c1=O`?
KDM5B inh: inactive

How did O=C(OCc1ccc(F)cc1F)c1cccc([N+](=O)[O-])c1 do in these assays?
KDM5B inh: inactive

How did CN(C)C[C@@H]1CN(c2ncccn2)C[C@H]1NC(=O)CCCc1ccccc1 do in these assays?
KDM5B inh: 32µM*

Results for C[C@H](NC(=O)Cn1ccc2ccc(OCc3ccccc3)cc21)C(=O)O ?
KDM5B inh: inactive

Results for O=C1Nc2ccc(-c3ccc4c(c3)OCO4)cc2C(=O)N2CCN(C(=O)C3CCCC3)C[C@@H]12 ?
KDM5B inh: 22µM*

Results for CC(C)c1ccc(NC(=O)Cn2cnnc2C#N)cc1 ?
KDM5B inh: inactive

What do the screens show for `O=C1NCc2ccccc2CC12CCCN(Cc1ccc(O)cc1)C2` (centres undefined)?
KDM5B inh: inactive

What do the screens show for `Cn1c(=O)c2c(nc(NCc3ccc4c(c3)OCO4)n2C)n(C)c1=O`?
KDM5B inh: inactive

Results for COc1ccc(NC(=O)CC(C)C)c2cccnc12 ?
KDM5B inh: inactive

Results for Cc1cccc(-c2ccc3c(c2)C(=O)N2CC[C@H](NC(=O)NC(C)C)[C@H]2C(=O)N3)c1C ?
KDM5B inh: inactive

What do the screens show for `CCNC(=O)O[C@@H]1CO[C@H]2[C@@H]1OC[C@@H]2Nc1nccc(-c2cccs2)n1`?
KDM5B inh: 28µM*

What do the screens show for `C=CCN(Cc1cccs1)C(=O)c1cccs1`?
KDM5B inh: inactive

Results for Cc1ccc(NC(C)C(=O)Nc2sccc2C#N)cc1 (centres undefined) ?
KDM5B inh: inactive

What do the screens show for `C=CCn1c(N2CCN(c3cccc(Cl)c3)CC2)nc2c1c(=O)[nH]c(=O)n2C`?
KDM5B inh: inactive

What do the screens show for `CCN(CC)CCNC(=O)c1ccc(NC(=O)Cc2cccc(C(F)(F)F)c2)cc1`?
KDM5B inh: inactive
